Reference: PubChem BioAssay (NCATS)
Where “and” joins values, the source holds several entries; their conditions need not be identical. Identical values can stand only once. Records with an inconclusive call do not appear. Calls of active or inactive are those of the source. Unless noted, calls come from the whole dose curve; as a rule, active = well fitted curve in either direction with a large enough effect (not every such curve was filed as active); inconclusive = small, poorly fitted or top-dose-only effect, or another doubt; inactive = flat fitted curve, though single readings scatter.

Tests used:
[1] = AP1 Signaling Pathway (AID 357);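 note: ME-180 reporter cells stimulated with EGF at its EC50 level; % is set by controls: 0 for no effect and ±100 for the full control effect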
Summary of the method: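 First, ME-180 AP-1-bla cells were cultured overnight at 37 °C in low-serum Opti-MEM. Next, titrated compounds with EC50 EGF were incubated 5 hours. Finally, CCF4 was added for 2.5 hours and the 460/530 nm ratio recorded.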

[2] = molecular target: Cytochrome P450 1A2 (Homo sapiens) (UniProt P05177); assay: p450-cyp1a2 (AID 410; calls by dose curve; note: potency is the fitted concentration of half-maximal effect;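 for activity change, negative = inhibition: -100% = full effect of reference inhibitor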)
Summary of the method: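 20nM CYP1A2, 100uM Luciferin-ME (=Km), 100mM KPO4; cpd 10 min RT; +NADPH regen, 60 min RT; stop/detect 20 min; luminescence. Normalized to furafylline 57 uM = full inhibition.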

[3] = NFAT Signaling Pathway (AID 444); settings: Jurkat NFAT-bla M1, carbachol, beta-lactamase ratio, 5 h;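 note: carbachol stimulus at about its EC50 of 1 µM final; % is set by controls: 0 for no effect and ±100 for the full control effect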
Summary of the method: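 Read-out: CCF4 FRET ratio (460 nm/530 nm) after 1 h RT dye loading, used for %activity and AC50 from titration series. Cells: Jurkat NFAT-β-lactamase/M1 line, treated with compound plus 1 uM carbachol for 5 h, 37 °C.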

[4] = Stat Signaling Pathway (AID 446);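 note: ME-180 cervical cancer cells given 40 pM IL-6 alongside compound; SIE-controlled beta-lactamase reporter measured as 460/530 nm FRET emission ratio; % is set by controls: 0 for no effect and ±100 for the full control effect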
Summary of the method: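 Normalization used AC90 stimulation (300 pM IL-6) and AC90 inhibition (125 nM pan-JAK inhibitor at 40 pM IL-6). The underlying signal is SIE-driven beta-lactamase in ME-180 cells after 5 h IL-6 exposure with compound.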

[5] = molecular target: Glucocorticoid receptor (Homo sapiens) (UniProt P04150); assay: GR-GFP Redistribution (AID 450;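 active = compounds whose dose series gives a full or clear partial fitted curve of increased nuclear translocation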; note: potency is the fitted concentration of half-maximal effect); settings: U2OS GR-GFP nuclear translocation, laser cytometry, 2 h
[6] = molecular target: Glucocorticoid receptor (Homo sapiens) (UniProt P04150); assay: GR-EFC Redistribution (AID 451; calls by dose curve; note: potency is the fitted concentration of half-maximal effect); settings: CHO-K1 GR-EFC translocation, beta-gal luminescence, 2 h
Summary of the method: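 Translocation of GR-ED fusion to nuclear EA restores b-gal, read by luminescence after 1 h room-temperature detection. Engineered CHO-K1 biosensor cells, 1,000/well, exposed 2 h at 37 C to titrations up to 46 uM final.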

[7] = molecular target: Mitogen-activated protein kinase 10 (Mus musculus) (UniProt Q61831); assay: JNK3 AlphaScreen Assay (AID 530);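 note: kinase came from lysate of stimulated human HepG2 cells; signal reports phosphorylation of biotinylated GST-cJun 1-79 at Ser73 with 10 µM ATP; % is set by controls: 0 for no effect and ±100 for the full control effect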
Summary of the method: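 Kinase buffer: 20 mM Tris-HCl pH 7.6, 10 mM MgCl2, 1 mM DTT, 0.1 mM Na3VO4, 0.01% Tween-20; ATP 10 uM. Substrate biotin-GST-cJun(1-79), enzyme from activated HepG2 lysates. Detection by Ser73 phospho-antibody AlphaScreen.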

[8] = molecular target: 3',5'-cyclic-AMP phosphodiesterase 4B (Homo sapiens) (UniProt Q07343); assay: qHTS Assay for Inhibitors of PDE-IV (AID 607; active = well fitted activation curve with a large enough effect in the main read-out, with a control signal flat, not every such curve was filed as active; note: % of control where 0% means no effect)
Summary of the method: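 HEK293 ACTOne cells with CNG channel (1000/well), endogenous PDE4; membrane potential dye, compounds up to 22.9 uM final. Fluorescence Ex 535/Em 590; RO 20-1724 (100 uM final) as reference.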

[9] = qHTS Assay for Lipid Storage Modulators (AID 1519; calls by dose curve); settings: Drosophila S3 cells, BODIPY lipid droplet/cell ratio, laser cytometry, cells loaded with oleic acid; for activity change, negative = inhibition: at 25.7 µM (top of the series)
Summary of the method: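 Cells seeded at 5,000 per well were treated with compounds over a concentration series and loaded with oleic acid (400 uM, as added). Lipid droplet fluorescence (488 nm excitation, 500-530 nm channel) was read by laser-scanning cytometry and normalized to 20 uM Triacsin C.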

[10] = molecular target: ATP-dependent 6-phosphofructokinase (Trypanosoma brucei brucei) (UniProt O15648); assay: qHTS Assay to Find Inhibitors of T. brucei phosphofructokinase: hit validation (AID 492961; active = well fitted curve in the direction sought with a large enough effect; an effect the other way counts as inactive or inconclusive)
Summary of the method: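 ADP-Glo luminescence read-out of ADP formed by 1.25 nM PFK from 0.1 mM ATP and 0.5 mM F6P (TEA pH 8.0, 45 min, RT). Compounds titrated; activity normalized to no-enzyme and full-enzyme controls.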

[11] = molecular target: Ubiquitin carboxyl-terminal hydrolase 1 (Homo sapiens) (UniProt O94782); assay: Inhibitors of USP1/UAF1: Pilot qHTS (AID 504865; active = well fitted curve in the direction sought with a large enough effect; an effect the other way counts as inactive or inconclusive;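 note: rhodamine fluorescence freed from ubiquitin-rhodamine substrate followed over time; top concentration of the series differs between compounds; % is set by controls: 0 for no effect and ±100 for the full control effect; nearly all actives have a fitted effect of over 35% in size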)
Summary of the method: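 1nM USP1/UAF1 + cpd, 15 min RT; start w/ Ub-Rho 150nM final; kinetic FL 480/540 nm, 6 reads q60 s. Buffer 50mM HEPES pH 7.8, 0.5mM EDTA, 1mM TCEP, 0.01% Tween-20, 0.1 mg/ml BSA.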

[12] = molecular target: Luciferin 4-monooxygenase (Photinus pyralis) (UniProt P08659); assay: Biochemical firefly luciferase enzyme assay for NPC (AID 624030; active = well fitted curve in the direction sought with a large enough effect; an effect the other way counts as inactive or inconclusive;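 note: purified P. pyralis luciferase at 10 nM with luciferin and ATP substrate; 0% = DMSO and -100% = full luciferase inhibition by PTC124 control; nearly all actives have a fitted effect of over 70% in size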)
Summary of the method: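 Direct inhibition of firefly luciferase enzyme (10 nM final, 50 mM Tris Acetate) assessed by luminescence within 5 minutes. Percent activity scaled between DMSO and PTC124 positive control, with concentration-effect curves classified by fit quality and response.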

[13] = qHTS profiling for inhibitors of Plasmodium falciparum proliferation (AID 504749; active = well fitted curve in the direction sought with a large enough effect; an effect the other way counts as inactive or inconclusive; note: nearly all actives have a fitted effect of over 60% in size; note: potency is the fitted concentration of half-maximal effect;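 for activity, negative = inhibition: 0% = DMSO vehicle and full inhibition = artemisinin control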); settings: P. falciparum in erythrocytes, SYBR Green DNA, 72 h
Summary of the method: (§1)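 In a 72 h erythrocytic culture (37 C, humidified, 5% CO2) at 2.5% hematocrit and 0.3% starting parasitemia, compounds were tested; SYBR Green I in detergent lysis buffer stained parasite DNA overnight.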

C2A = assay: as above; settings: P. falciparum in erythrocytes, SYBR Green DNA, 72 h; series mostly up to 28.7 µM
Summary of the method: as §1

CP192 = assay: as above; settings: P. falciparum in erythrocytes, SYBR Green DNA, 72 h; series mostly up to 28.7 µM
Summary of the method: as §1

CP211 = assay: as above; settings: P. falciparum in erythrocytes, SYBR Green DNA, 72 h; series mostly up to 28.7 µM
Summary of the method: as §1

CP266 = assay: as above; settings: P. falciparum in erythrocytes, SYBR Green DNA, 72 h; series mostly up to 12.8 µM
Summary of the method: as §1

CP315 = assay: as above; settings: P. falciparum in erythrocytes, SYBR Green DNA, 72 h; series mostly up to 28.7 µM
Summary of the method: as §1

CP329 = assay: as above; settings: P. falciparum in erythrocytes, SYBR Green DNA, 72 h; series mostly up to 28.7 µM
Summary of the method: as §1

FAB9 = assay: as above; settings: P. falciparum in erythrocytes, SYBR Green DNA, 72 h; series mostly up to 28.7 µM
Summary of the method: as §1

[14] = measured here: cell count channel max response
[15] = measured here: lipid channel max response
[16] = at 12.8 µM (top of the series), parasite line A
[17] = at 12.8 µM (top of the series), parasite line B

Sequence of ATP-dependent 6-phosphofructokinase (Trypanosoma brucei brucei) (O15648 whole entry, looked up): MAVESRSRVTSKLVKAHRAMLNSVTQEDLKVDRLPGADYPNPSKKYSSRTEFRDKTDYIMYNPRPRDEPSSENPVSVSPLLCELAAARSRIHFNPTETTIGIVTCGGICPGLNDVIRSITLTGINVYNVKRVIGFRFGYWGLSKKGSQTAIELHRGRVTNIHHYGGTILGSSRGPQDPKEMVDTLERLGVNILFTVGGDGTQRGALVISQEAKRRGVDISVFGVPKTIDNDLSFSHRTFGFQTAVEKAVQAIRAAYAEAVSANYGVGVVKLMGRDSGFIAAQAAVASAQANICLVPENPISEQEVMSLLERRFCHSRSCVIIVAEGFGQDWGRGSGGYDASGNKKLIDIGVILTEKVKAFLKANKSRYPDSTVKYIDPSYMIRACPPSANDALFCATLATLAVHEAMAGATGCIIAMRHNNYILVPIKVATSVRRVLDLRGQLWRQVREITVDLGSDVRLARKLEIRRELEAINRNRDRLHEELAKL
Sequence of Ubiquitin carboxyl-terminal hydrolase 1 (Homo sapiens) (O94782 whole entry, looked up): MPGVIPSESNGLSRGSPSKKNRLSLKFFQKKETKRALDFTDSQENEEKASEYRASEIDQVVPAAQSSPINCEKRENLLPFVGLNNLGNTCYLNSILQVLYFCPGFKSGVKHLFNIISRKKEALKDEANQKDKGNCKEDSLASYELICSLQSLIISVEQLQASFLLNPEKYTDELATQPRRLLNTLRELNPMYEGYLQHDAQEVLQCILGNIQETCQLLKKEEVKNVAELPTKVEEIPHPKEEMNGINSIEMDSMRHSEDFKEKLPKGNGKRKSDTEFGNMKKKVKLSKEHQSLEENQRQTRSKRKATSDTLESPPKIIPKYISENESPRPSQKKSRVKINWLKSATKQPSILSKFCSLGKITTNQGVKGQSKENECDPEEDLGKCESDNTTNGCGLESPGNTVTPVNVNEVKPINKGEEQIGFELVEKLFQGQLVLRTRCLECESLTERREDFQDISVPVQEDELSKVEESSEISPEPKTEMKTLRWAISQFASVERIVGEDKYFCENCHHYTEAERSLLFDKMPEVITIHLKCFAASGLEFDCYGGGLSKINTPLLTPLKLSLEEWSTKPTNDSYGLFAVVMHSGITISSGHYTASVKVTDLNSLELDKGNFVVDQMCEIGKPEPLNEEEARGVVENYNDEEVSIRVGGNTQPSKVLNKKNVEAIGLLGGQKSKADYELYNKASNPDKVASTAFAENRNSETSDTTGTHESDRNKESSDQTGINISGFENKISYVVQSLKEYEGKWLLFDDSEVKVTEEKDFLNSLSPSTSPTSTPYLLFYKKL
Sequence of Luciferin 4-monooxygenase (Photinus pyralis) (P08659 whole entry, looked up): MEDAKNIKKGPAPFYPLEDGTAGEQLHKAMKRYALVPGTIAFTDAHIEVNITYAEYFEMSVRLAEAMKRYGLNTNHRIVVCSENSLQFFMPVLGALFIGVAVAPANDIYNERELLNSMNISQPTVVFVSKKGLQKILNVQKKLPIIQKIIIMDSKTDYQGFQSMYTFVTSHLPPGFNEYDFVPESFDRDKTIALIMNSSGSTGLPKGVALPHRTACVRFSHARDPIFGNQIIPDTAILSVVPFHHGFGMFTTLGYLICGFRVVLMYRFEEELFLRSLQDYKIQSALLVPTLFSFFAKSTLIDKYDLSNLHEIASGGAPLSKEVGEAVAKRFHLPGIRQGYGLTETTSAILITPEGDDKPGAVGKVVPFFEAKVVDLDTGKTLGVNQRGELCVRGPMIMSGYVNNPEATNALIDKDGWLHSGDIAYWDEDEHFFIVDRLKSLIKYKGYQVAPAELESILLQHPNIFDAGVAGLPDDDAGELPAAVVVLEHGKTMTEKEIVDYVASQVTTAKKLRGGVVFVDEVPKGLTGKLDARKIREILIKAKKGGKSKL
Sequence of 3',5'-cyclic-AMP phosphodiesterase 4B (Homo sapiens) (Q07343 whole entry, looked up): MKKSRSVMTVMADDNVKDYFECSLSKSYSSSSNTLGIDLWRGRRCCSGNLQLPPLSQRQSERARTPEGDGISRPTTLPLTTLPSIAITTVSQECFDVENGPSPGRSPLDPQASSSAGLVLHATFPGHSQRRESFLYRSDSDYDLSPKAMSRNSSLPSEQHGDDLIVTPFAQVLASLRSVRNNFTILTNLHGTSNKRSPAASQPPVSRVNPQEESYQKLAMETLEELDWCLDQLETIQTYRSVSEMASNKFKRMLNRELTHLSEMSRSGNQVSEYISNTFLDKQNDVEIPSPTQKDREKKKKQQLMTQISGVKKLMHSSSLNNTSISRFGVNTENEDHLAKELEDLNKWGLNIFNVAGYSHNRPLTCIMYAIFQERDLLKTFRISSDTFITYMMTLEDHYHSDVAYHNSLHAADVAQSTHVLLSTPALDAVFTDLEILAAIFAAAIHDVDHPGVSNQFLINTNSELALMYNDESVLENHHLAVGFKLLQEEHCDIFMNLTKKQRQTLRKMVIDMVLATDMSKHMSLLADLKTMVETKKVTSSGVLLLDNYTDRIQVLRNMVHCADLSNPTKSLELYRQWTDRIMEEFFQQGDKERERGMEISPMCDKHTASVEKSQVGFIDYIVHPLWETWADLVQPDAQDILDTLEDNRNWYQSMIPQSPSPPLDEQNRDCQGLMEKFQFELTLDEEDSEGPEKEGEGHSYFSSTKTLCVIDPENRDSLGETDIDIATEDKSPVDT
Sequence of Cytochrome P450 1A2 (Homo sapiens) (P05177 whole entry, looked up): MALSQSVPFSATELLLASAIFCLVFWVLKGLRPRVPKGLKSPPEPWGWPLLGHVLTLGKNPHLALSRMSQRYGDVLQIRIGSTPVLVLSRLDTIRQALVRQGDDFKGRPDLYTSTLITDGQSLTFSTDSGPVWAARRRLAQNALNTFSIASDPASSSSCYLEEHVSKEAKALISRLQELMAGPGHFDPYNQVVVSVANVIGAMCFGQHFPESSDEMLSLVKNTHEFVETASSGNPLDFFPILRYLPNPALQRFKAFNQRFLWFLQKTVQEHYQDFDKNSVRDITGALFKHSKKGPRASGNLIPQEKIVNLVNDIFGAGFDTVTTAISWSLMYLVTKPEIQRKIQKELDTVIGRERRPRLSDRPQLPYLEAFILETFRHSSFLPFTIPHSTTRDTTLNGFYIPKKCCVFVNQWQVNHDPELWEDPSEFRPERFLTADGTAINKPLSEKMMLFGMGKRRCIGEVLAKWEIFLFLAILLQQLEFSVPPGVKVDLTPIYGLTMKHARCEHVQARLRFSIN
Sequence of Glucocorticoid receptor (Homo sapiens) (P04150 whole entry, looked up, the tested form may be a part): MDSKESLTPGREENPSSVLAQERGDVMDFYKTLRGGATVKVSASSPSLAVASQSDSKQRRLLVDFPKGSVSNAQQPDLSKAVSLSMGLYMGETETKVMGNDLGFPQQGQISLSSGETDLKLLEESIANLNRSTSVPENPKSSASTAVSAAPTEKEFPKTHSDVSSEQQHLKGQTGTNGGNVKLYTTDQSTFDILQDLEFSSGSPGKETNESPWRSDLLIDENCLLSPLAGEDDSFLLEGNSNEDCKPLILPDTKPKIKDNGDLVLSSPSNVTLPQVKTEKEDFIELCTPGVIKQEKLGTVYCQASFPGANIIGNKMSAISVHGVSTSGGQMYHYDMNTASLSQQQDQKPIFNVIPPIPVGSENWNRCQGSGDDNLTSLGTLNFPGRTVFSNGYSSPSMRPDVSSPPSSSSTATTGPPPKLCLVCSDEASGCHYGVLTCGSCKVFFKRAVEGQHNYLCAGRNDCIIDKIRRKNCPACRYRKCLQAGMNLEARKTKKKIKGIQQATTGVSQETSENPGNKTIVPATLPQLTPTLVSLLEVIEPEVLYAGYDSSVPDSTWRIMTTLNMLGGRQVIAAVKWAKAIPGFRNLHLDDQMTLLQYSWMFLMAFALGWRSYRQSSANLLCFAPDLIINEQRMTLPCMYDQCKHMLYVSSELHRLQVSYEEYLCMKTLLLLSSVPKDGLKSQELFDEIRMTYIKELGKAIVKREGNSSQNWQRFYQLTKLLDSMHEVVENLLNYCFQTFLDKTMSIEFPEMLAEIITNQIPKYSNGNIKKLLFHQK

CN(C)C(=O)Oc1cc(OC(=O)N(C)C)cc([C@@H](O)CNC(C)(C)C)c1
inactive: outcome [1] | Potency [2] | activity change, negative = inhibition ([3]; at 17.2 µM (top of the series)) -23.9% | outcome [4] | Potency [5] > 20.6 µM | Potency [6] > 20.6 µM | outcome [7] | Potency [8] | activity change, negative = inhibition [9] -0.844% | Potency [10] | Potency [11] | Potency [12] | activity, negative = inhibition [13, 16] 1.47% | activity, negative = inhibition [13, 17] -2.95% | Potency (C2A) | Potency (CP192) | Potency (CP211) | Potency (CP266) | Potency (CP315) | Potency (CP329) | Potency (FAB9)
0.267%: max response [9, 15]
2.58%: max response [9, 14]

CCC[C@@](C)(COC(N)=O)COC(=O)NC(C)C
inactive: outcome [1] | Potency [2] | activity change, negative = inhibition ([3]; at 17.2 µM (top of the series)) -5.77% | activity change, negative = inhibition ([3]; at 38 µM (top of the series)) -2.28% | outcome [4] | outcome [7] | activity change, negative = inhibition [9] -3.74% | Potency [11]
7.74%: max response [9, 15]
10.2%: max response [9, 14]

C=C1C/C(=C\C)C(=O)O[C@@H]2CCN3CC=C(COC(=O)[C@@]1(C)O)[C@H]23
10.5%: max response [9, 15]
inactive: outcome [1] | Potency [2] | activity change, negative = inhibition ([3]; at 17.2 µM (top of the series)) -7.46% | outcome [4] | Potency [5] > 20.6 µM | Potency [6] > 20.6 µM | outcome [7] | Potency [8] | activity change, negative = inhibition [9] 1.53% | Potency [11]
8.7%: max response [9, 14]

COc1ccc2c(c1OC)CN1CCc3cc4c(cc3[C@H]1C2)OCO4
inactive: outcome [1] | activity change, negative = inhibition ([3]; at 17.2 µM (top of the series)) -25.2% | outcome [4] | Potency [5] > 20.6 µM | Potency [6] > 20.6 µM | outcome [7] | Potency [8] | activity change, negative = inhibition [9] -2.73% | Potency [10] | Potency [11] | Potency [12]
-19%: max response [9, 15]
-16.8%: max response [9, 14]
active: Potency [2] 1.58 µM | Potency ([13]; parasite line A) 2 µM | Potency (C2A) 2.24 µM | Potency (CP192) 2.03 µM | Potency (CP211) 2.03 µM | Potency (CP315) 3.61 µM | Potency (CP329) 1.61 µM | Potency (FAB9) 3.16 µM

C[N+]1(C)[C@@H]2CC[C@H]1CC(OC(=O)[C@@H](CO)c1ccccc1)C2 (stereo partly drawn)
-7.55%: max response [9, 14]
active: activity change, negative = inhibition ([3]; at 17.2 µM (top of the series)) -48.4% | activity change, negative = inhibition ([3]; at 38 µM (top of the series)) -61.2%
inactive: outcome [1] | Potency [2] | Potency [5] > 46 µM and > 20.6 µM | Potency [6] > 46 µM and > 20.6 µM | outcome [7] | Potency [8] | activity change, negative = inhibition [9] -3.15% | Potency [10] | Potency [11] | Potency [12] | activity, negative = inhibition [13, 16] -5.22% | activity, negative = inhibition [13, 17] 11.2% | Potency (C2A) | Potency (CP192) | Potency (CP211) | Potency (CP266) | Potency (CP329) | Potency (FAB9)
-13.1%: max response [9, 15]

CNC[C@H](O)c1ccc(O)c(OC)c1
8.44%: max response [9, 15]
7.01%: max response [9, 14]
inactive: outcome [1] | Potency [2] | activity change, negative = inhibition ([3]; at 17.2 µM (top of the series)) 3.38% | outcome [4] | Potency [5] > 20.6 µM | Potency [6] > 20.6 µM | outcome [7] | Potency [8] | activity change, negative = inhibition [9] -0.567% | Potency [11]

CC[C@H](C)C(=O)O[C@@H]1[C@H](O)[C@@H]2[C@H](CN3C[C@@H](C)CC[C@@H]3[C@@]2(C)O)[C@@H]2C[C@@]34O[C@@]5(O)[C@@H](OC(=O)[C@](C)(O)CC)CC[C@@]3(C)[C@H]5[C@H](OC(C)=O)[C@@H](OC(C)=O)[C@H]4[C@]12O
-2.6%: max response [9, 14]
-3.1%: max response [9, 15]
inactive: outcome [1] | Potency [2] | activity change, negative = inhibition ([3]; at 17.2 µM (top of the series)) -8.39% | outcome [4] | Potency [5] > 20.6 µM | Potency [6] > 20.6 µM | outcome [7] | Potency [8] | activity change, negative = inhibition [9] -1.19%

Clc1ccc(CS[C@@H](Cn2ccnc2)c2ccc(Cl)cc2Cl)cc1
-14.6%: max response [9, 14]
inactive: outcome [1] | activity change, negative = inhibition [9] -2.77%
-18.3%: max response [9, 15]

CC(C)[C@@]1(NC(=O)[C@@H]2C[C@H]3c4cccc5[nH]cc(c45)C[C@@H]3N(C)C2)O[C@]2(O)[C@H]3CCCN3C(=O)CN2C1=O
8.08%: max response [9, 14]
inactive: outcome [1] | Potency [2] | activity change, negative = inhibition ([3]; at 17.2 µM (top of the series)) -1.94% | outcome [4] | Potency [5] > 20.6 µM | Potency [6] > 20.6 µM | outcome [7] | Potency [8] | activity change, negative = inhibition [9] 1.9% | Potency [11]
10.3%: max response [9, 15]

CCN1C[C@@]2(COC)CC[C@H](O)[C@@]34[C@@H]2C[C@@H]([C@@H]13)[C@]1(O)C[C@@H](OC)C2C[C@H]4[C@H]1[C@H]2OC(C)=O
-6.46%: max response [9, 14]
inactive: outcome [1] | Potency [2] | activity change, negative = inhibition ([3]; at 17.2 µM (top of the series)) -14.2% | outcome [4] | Potency [5] > 20.6 µM | Potency [6] > 20.6 µM | outcome [7] | activity change, negative = inhibition [9] 2.15%
-5.05%: max response [9, 15]

CC(=O)N[C@@H]1CCSC1=O
-4.81%: max response [9, 15]
-9.82%: max response [9, 14]
inactive: outcome [1] | Potency [2] | activity change, negative = inhibition ([3]; at 17.2 µM (top of the series)) -13% | outcome [4] | Potency [5] > 20.6 µM | Potency [6] > 20.6 µM | outcome [7] | activity change, negative = inhibition [9] 1.07% | Potency [11] | Potency [12]

C[C@H](NC(C)(C)C)C(=O)c1cccc(Cl)c1
-0.478%: max response [9, 14]
-2.37%: max response [9, 15]
inactive: outcome [1] | Potency [2] | activity change, negative = inhibition ([3]; at 17.2 µM (top of the series)) -9.97% | activity change, negative = inhibition ([3]; at 38 µM (top of the series)) -9.57% | outcome [4] | Potency [5] > 46 µM and > 20.6 µM | Potency [6] > 46 µM and > 20.6 µM | outcome [7] | Potency [8] | activity change, negative = inhibition [9] -1.98% | Potency [10] | Potency [11] | Potency [12] | activity, negative = inhibition ([13]; at 28.7 µM (top of the series), parasite line A) 3.13% | activity, negative = inhibition ([13]; at 28.7 µM (top of the series), parasite line B) 0.713% | Potency (C2A) | Potency (CP192) | Potency (CP211) | Potency (CP266) | Potency (CP315) | Potency (CP329) | Potency (FAB9)
